Shown are actives, neighbours in structure and some others; about 12% of the full set was active somewhere.
G9a inh: G9a (human) methyltransferase inhibition; G9a H3K9 monomethylation, AlphaScreen, 2 h; Potency, µM (doses to about 102 µM), for the others: at the top dose activity, negative = inhibition, most hits filed as inhibitors; Q96KQ7; 350,000 tested, 8.8% active; also: % is scaled to controls: 0 for no effect and ±100 for the full control effect; nearly all actives have a fitted effect of over 75% in size
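Quantitative HTS format: methyltransferase activity on a biotin-tagged H3K9 peptide is measured by AlphaScreen, using a rabbit anti-monomethyl-H3K9 antibody with streptavidin donor and anti-IgG acceptor beads. Final levels are 20 nM enzyme, 500 nM peptide, 20 uM SAM; 2 h RT.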
HP1b binding inh: blocks HP1-beta chromodomain binding to methylated histone tails; Potency, µM (top dose mostly 114 µM), without a hit: at the top dose activity change, negative = inhibition, usual class: inhibitors; 390,000 tested, 0.56% active; AlphaScreen HP1-beta / biotin-H3K9me3 peptide binding; also: nearly all actives have a fitted effect of over 70% in size
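AlphaScreen: HP1-beta (50 nM) preformed 30 min with biotin-H3(1-18)K9me3 peptide (50 nM) in PBS pH 7.4, 0.01% Tween-20. Compound added for 30 min at RT, then streptavidin donor/nickel chelate acceptor beads (10 ug/mL) for 30 min.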
JMJD2A Tudor inh: blocks the human JMJD2A Tudor domain; AID 504339; O75164; 390,000 tested, 4.4% active; AlphaScreen JMJD2A-Tudor / H3K4me3 peptide binding; Potency, µM (series often up to 114 µM), without a hit: at the top dose activity change, negative = inhibition, most hits filed as inhibitors; also: % is scaled to controls: 0 for no effect and ±100 for the full control effect; nearly all actives have a fitted effect of over 50% in size
Target sequence (O75164 whole entry, looked up, the tested form may be a part): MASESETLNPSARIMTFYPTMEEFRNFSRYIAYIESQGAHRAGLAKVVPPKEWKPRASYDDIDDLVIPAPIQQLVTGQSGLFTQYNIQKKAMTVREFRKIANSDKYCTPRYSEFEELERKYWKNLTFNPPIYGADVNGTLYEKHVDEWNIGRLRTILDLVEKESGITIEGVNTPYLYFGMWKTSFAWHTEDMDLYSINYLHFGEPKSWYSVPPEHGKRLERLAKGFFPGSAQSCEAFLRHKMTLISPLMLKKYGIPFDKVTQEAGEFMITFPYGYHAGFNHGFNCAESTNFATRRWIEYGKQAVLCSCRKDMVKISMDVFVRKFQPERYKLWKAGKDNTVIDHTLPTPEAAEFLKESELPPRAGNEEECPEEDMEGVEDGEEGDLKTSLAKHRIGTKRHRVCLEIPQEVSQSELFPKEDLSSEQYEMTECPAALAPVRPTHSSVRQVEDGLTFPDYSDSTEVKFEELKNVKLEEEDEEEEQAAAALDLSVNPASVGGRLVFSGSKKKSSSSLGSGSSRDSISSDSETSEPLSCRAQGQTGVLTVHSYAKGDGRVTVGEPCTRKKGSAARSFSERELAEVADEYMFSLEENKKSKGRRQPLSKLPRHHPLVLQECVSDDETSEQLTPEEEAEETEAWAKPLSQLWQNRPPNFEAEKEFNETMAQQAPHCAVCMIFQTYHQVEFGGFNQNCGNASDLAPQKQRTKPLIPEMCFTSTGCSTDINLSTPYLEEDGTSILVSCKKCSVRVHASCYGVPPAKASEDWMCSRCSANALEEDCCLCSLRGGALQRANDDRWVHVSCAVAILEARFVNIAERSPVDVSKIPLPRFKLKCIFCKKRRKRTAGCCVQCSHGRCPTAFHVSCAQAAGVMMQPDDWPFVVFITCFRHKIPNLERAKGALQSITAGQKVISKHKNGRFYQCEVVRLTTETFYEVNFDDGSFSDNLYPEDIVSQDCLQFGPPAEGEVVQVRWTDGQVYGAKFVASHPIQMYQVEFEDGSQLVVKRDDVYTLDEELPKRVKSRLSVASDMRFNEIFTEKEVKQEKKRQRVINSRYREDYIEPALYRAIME
BAZ2B block: BAZ2B (human) inhibition. Q9UIF8. AlphaScreen BAZ2B-H3K14Ac peptide displacement. Potency, µM (titrated, usually from 114 µM), for the others: at the top dose activity change, negative = inhibition, usual class: inhibitors. 360,000 tested, 4.4% active; also: % is scaled to controls: 0 for no effect and ±100 for the full control effect; nearly all actives have a fitted effect of over 60% in size
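AlphaScreen luminescence quantifies BAZ2B engagement of H3K14Ac peptide; the protein and biotinylated peptide are both at 50 nM final, buffer PBS pH 7.4 with 0.01% Tween-20, all steps at room temperature.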
Sfp PPTase inh: blocks B. subtilis Sfp PPTase activity; AID 1490; Q9F4F7; Biochemical Sfp PPTase activity, qHTS; Potency, µM, for the others: largest response in the series, negative = inhibition, hits mostly inhibitors; 310,000 tested, 3.5% active;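 also: the enzyme is Sfp with the accession as filed and its product quenches rhodamine fluorescence; 0% = enzyme reaction without inhibitor and -100% = no enzyme wells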
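Compounds were incubated with enzyme (final 15 nM) for 15 min at room temperature before substrate addition started the reaction. Fluorescence at 525 nm excitation, 598 nm emission was recorded immediately and after 30 minutes.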
* hit, by the source's call; ? = inconclusive; . = not tested or not shown; [ ] = remark or other dose. Calls follow the shape of the dose curve; as a rule, active = well fitted curve in the direction sought with a large enough effect; inconclusive = small, poorly fitted or top-dose-only effect, or another doubt; inactive = no such curve, though single readings can be large; an effect the other way counts as inactive or inconclusive. Potency is read from the fitted curve at half-maximal effect.

SMILES	G9a inh	HP1b binding inh	JMJD2A Tudor inh	BAZ2B block	Sfp PPTase inh
CC(C)S(=O)(=O)C1=NSC2=NC(=O)/C(=C\c3ccc(-c4cccc(C(=O)O)c4)o3)C(=N)N21	40µM*	10%	?	79µM*	14µM*
O=S1(=O)N=C(Oc2cccc(Cl)c2)c2ccccc21	.	.	-35%[162 µM]	.	.
CC(=O)c1cccc2c(O)c(C3=Nc4ccccc4C3=O)[nH]c12	?	-94%	45µM*	25µM*	40µM*
O=C1CC(=C2c3ccccc3-c3ccccc32)C(=O)N1CCCCN1CCN(c2ccccc2)CC1	7.9µM*	-7%	?	?	-1%
COc1ccc(NC(=O)C/C(C)=N/NC(=O)c2ccco2)c([N+](=O)[O-])c1	45µM*	16%	-14%	-10%	-2%
CCOC(=O)c1c(CSc2ccccc2)n(C)c2ccc(O)c(CN3CCOCC3)c12	40µM*	8%	-34%	35µM*	-37%
O=C(c1cc(C2CC2)on1)N1CCN(c2ccc(F)cc2)CC1	-4%[59 µM]	43%	-28%	-2%	-3%
COC(=O)c1ccccc1NC(=O)COC(=O)c1ccc(C)c(NC(=O)c2ccco2)c1	22%	35%	-17%	23%	8%
CSc1nnc(-c2cc[n+](C)cc2)n1CCO	7.9µM*	7%	89µM*	6%	-1%
CCOc1cc(/C=N/n2c(COc3ccccc3)n[nH]c2=S)ccc1O	4.5µM*	24%	?	-17%	-12%
O=C(NCCc1csc(-c2ccccc2)n1)c1ccco1	2%	-4%	-7%[11.4 µM]	2%	1%
Cc1cc2ccccn2c1C(=O)c1cc([N+](=O)[O-])cc([N+](=O)[O-])c1	32µM*	?	18µM*	10µM*	4%
O=C(Nc1ccc(N2CCOCC2)cc1)c1cc2c(s1)CCCCC2	32µM*	?	79µM*	?	6%
CCCCCCCCCCCCCCC/C=C/[C@@H](O)[C@H](NC(=O)CCCCCCCCCCCCC)OC (tested in a mixture with another compound)	20µM*	.	.	.	.
C1CCCC(NC2=NCCO2)CCC1	2%	20%	-16%	-11%	13%
Cc1cc(C)n(-c2nnc(NC34CC5CC(CC(C5)C3)C4)nn2)n1	22µM*	?	25µM*	32µM*	3%
O=C(CCSCc1ccc(Cl)cc1)NCc1ccc(F)cc1Cl	28%[59 µM]	60%	44%	27%	.
COC(=O)c1ccc(N=NNc2ccccc2)cc1	8.9µM*	6%	-25%	?	?
CCOC(=O)c1c(-c2ccccc2)csc1NC(=O)CSc1ccccc1	29%[59 µM]	52%	38%	45%	-8%
CCN(CCCNS(=O)(=O)c1ccc2c(c1)CCN2C(C)=O)c1cccc(C)c1	?	-20%	22µM*	?	11%
S=c1[nH]nc(-c2cccnc2)o1	?	37%	20µM*	?	56µM*
Cc1ccc(C(C)C)c(OCCCCN2CCNCC2)c1	4µM*	?	7.1µM*	28µM*	56µM*
Cc1onc(-c2ccccc2)c1C(=O)Nc1ccc(S(=O)(=O)N2CCOCC2)cc1	50µM*	-2%	-9%	5%	37%
CC1CCCC(C)N1/N=C/c1ccc([N+](=O)[O-])cc1 (stereo not given)	-39%[2.33 µM]	?	35µM*	40µM*	-15%
COc1ccc(-c2csc(NC(=O)CSc3n[nH]c(C)n3)n2)cc1	6%[59 µM]	15%	-15%	-14%	0%
SMILES	G9a inh	HP1b binding inh	JMJD2A Tudor inh	BAZ2B block	Sfp PPTase inh
COc1ccc(/C=C/c2cccc[n+]2C)c(O)c1	.	6%	-1%	-4%	-1%
Cc1cc(C(=O)CN2CCCC2)c(C)n1-c1ccc(Cl)cc1	50µM*	5%	-33%	-39%	13%
CN=C(Nc1ccccc1OC)SC1CC(=O)N(c2ccc(C(=O)OC)cc2)C1=O (stereo not given)	-30%	13%	-27%	10%	-3%
COc1ccc(OC)c(NC(=O)c2c(NCc3ccc(OC)c(OC)c3)sc3c2CCC3)c1	?	-6%	?	-22%	.
Cc1cccc(-c2nc(CCNC(=O)Cc3ccccc3)cs2)c1	30%[59 µM]	21%[57 µM]	-20%	12%	.
O=C(NCC1CCCO1)C(=O)N/N=C/c1ccc(OCc2ccccc2Cl)cc1 (stereo not given)	.	3%	45µM*	.	.
O=S(=O)(NC1CCCCCC1)c1ccc(Br)s1	3%[59 µM]	134%	-2%[11.4 µM]	43%	-4%
COc1ccc(NS(=O)(=O)c2ccc(N3CCCC3)c(NC(=S)Nc3ccc(SC(F)F)cc3)c2)cc1	?	11µM*	56µM*	?	18µM*
C/C(=N\NC(=S)NC1CCCCC1)c1cccs1	?	?	?	50µM*	8%
Cc1ccc(S(=O)(=O)N2CCCN(C(=O)CNC(=O)c3ccccc3)CC2)cc1	?	10%	-12%	-2%	.
CN(C)c1ccc(/C=N/NC(=O)C(=O)N2CCCCCC2)cc1	?	-9%	-20%	-24%	17%
Clc1cccc(Nc2nc(N3CCOCC3)nc(N3CCOCC3)n2)c1	50µM*	57%	-7%	-18%[57.1 µM]	1%
COc1ccc(COC(=O)c2cc([N+](=O)[O-])ccc2N2CCOCC2)cc1F	?	-7%	?	-11%	.
O=C(NCc1ccc(Cl)cc1)c1cnc2sc(N3CCCC3)nn2c1=O	-2%[59 µM]	25%	79µM*	-1%	.
Cc1cc(C)c2c(c1)NC(C(=O)O)C1CC=CC21 (stereo not given)	.	20µM*	13µM*	11µM*	89µM*
O=C(O)C1Cc2ccccc2CN1C(=O)CSc1nnc2ccccn12 (stereo not given)	50µM*	-5%	-21%	.	-19%
O=C(COC(=O)COc1ccccc1F)Nc1ccc(Cl)cn1	-1%	33%	-1%	4%	17%
CCn1c2c(c(=O)n3ncc(C(=O)Nc4ccc(Cl)cc4C)c13)CN(Cc1ccc(OC)cc1)CC2	-7%[59 µM]	13%[57 µM]	-26%	-21%	.
COCCCNC(=O)CCc1nnc(Cc2ccc(-c3ccccc3)cc2)o1	.	29%	1%	0%	7%
CCCCSc1nc(-c2cccc(OC)c2)nc2c1Cc1c(CO)cnc(C)c1O2	-30%[59 µM]	31%	-7%	-11%	.
Cc1cc(C)c(C)c(S(=O)(=O)N2CCC(C(=O)OCC(=O)N3c4ccccc4NC(=O)C3(C)C)CC2)c1C	14%[12.7 µM]	-10%	?	50µM*	-4%
C=CCn1c(=O)/c(=C\c2ccccn2)s/c1=C(/C#N)C(=O)NCC1CCCO1 (stereo not given)	-1%	-16%	-30%	-9%	-4%
O=C(NCc1ccco1)C1Cc2ccccc2CN1S(=O)(=O)c1ccccc1F (stereo not given)	.	?	40µM*	.	.
c1ccc(C2(CN3CCNC[C@@H]3CC3CCCCC3)CC2)cc1	.	27%	-24%	.	.

High-throughput results as filed in PubChem BioAssay.
